Measured values from PubChem BioAssay (NCI).
The panel holds about 83,000 compounds, 20% with a hit somewhere; the sample as a whole holds those more often.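 Method: cells in 96-well plates; compound added at one concentration; 48 h incubation; percent growth measured; values under 10 scored active.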 Calls of active or inactive are those of the source.

Test system: HCT-116 colon
Experiment: NCI-60 one-dose screen, 48 h (100 = growth as untreated, 0 = no growth, -100 = all killed)
Conditions: 10 µM unless noted
Protocol: Growth inhibition of the HCT-116 human tumor cell line is measured as a screen for anti-cancer activity. Cells are grown in 96 well plates and exposed to the test compound for 48 hours. Compounds are tested at a single concentration, which is 10^-5 M for most compounds. The reported endpoint is percent growth (GI% or GIPRCNT), where numbers from 0 - 100% represent growth inhibition, and numbers from -100% - 0 represent cell death. For example, a value of 40 represents 60% growth inhibition. A value of 0 means no net growth occurred over the course of the experiment. A value of -40 indicates 40% of cells at the beginning of the experiment died by the end of the experiment. A value of -100 means all cells are dead at the end of the experiment.
NCI-60 Human Tumor Cell Lines Screen was performed using the standard one-dose NCI protocol, which is described in more detail at https://dtp.cancer.gov/discovery_development/nci-60/default.htm.
Compounds with GIPRCNT values below 10 were considered active. Activity score was based on GIPRCNT using the following formula: […]
Score is 0 for GIPRCNT values of 100 or above, 50 for GIPRCNT values of 0, and 100 for GIPRCNT values of -100.

| Structure (SMILES) | growth |
| --- | --- |
| CN(Cc1cccc(C(F)(F)F)c1)C(=O)[C@@H](CC(=O)N1CCC(N2CCCCC2)CC1)N1C(=O)[C@@H](N2C(=O)OC[C@@H]2c2ccccc2)[C@H]1/C=C/c1ccccc1 | 85.2% (inactive) |
| NS(=O)(=O)c1ccc(CCN2C(=O)/C(=C\c3ccccc3)C=C2c2ccc(Cl)cc2)cc1 | 96.5% (inactive) |
| COc1ccc(CC(C#N)c2ccc(Cl)cc2)cc1 (stereo not given) | 72.4% (inactive) |
| COc1c(C(C)=O)c(OCCCCOc2c(C(C)=O)c(OC)c3ccoc3c2OC)c(OC)c2occc12 | 78% (inactive) |
| O=C(N=c1n(-c2ccccc2)nc2n1CCN2C1=NCCN1)c1ccc(Cl)cc1 | 103% (inactive) |
| COc1cc(/C=C/C(=O)/C=C/c2ccc(-n3ccnc3C)cc2)ccc1O | 90.6% (inactive) |
| CNc1cc(C(=O)O)nc(NC)n1 | 104% (inactive) |
| Cc1ccc(-c2cc(O)c(-c3ccc(C)cc3C)cc2O)c(C)c1 | 23.9% (inactive) |
| COc1ccc(-c2cc(-c3ccc(Cl)cc3)nc(NCCCCNc3ccnc4cc(Cl)ccc34)n2)cc1 | 23.4% (inactive) |
| CC(C)C1=NOC(=O)C1=Cc1cn(-c2cccnc2)nc1-c1ccccc1 | 81.2% (inactive) |
| CN(C)c1ccc(N=Nc2ccc3ccccc3c2)cc1 | 66% (inactive) |
| Cc1cc2c(C(C)C)c(O)c(O)c(C=NCc3ccoc3)c2c(O)c1-c1c(C)cc2c(C(C)C)c(O)c(O)c(C=NCc3ccco3)c2c1O | 20.7% (inactive) |
| CC(C)c1ccc(/C=N/N=C(N)N)cc1 | 84.3% (inactive) |
| c1coc2occoc=2o1 | 109% (inactive) |
| CCOC(=O)c1nn(C2CCCCO2)c2ccc(NC(=O)CN3CCCC3)cc12 (stereo not given) | 89.9% (inactive) |
| Nc1nc(Nc2ccccc2)c2ncn(Cc3cc4c(cc3Br)OCO4)c2n1 | 7.79% (active) |
| O=C(OCc1ccc2c(Cl)cc(Cl)c(O)c2n1)N1CCN(C(=O)c2cc3cc(F)ccc3[nH]2)CC1 | 5.58% (active) |
| CCOc1ccc(S(=O)(=O)Nc2ccc3c(c2)N(S(=O)(=O)CC)CCC3)cc1 | 90.8% (inactive) |
| c1ccc(-c2nnc(-c3c[nH]c4ncccc34)s2)cc1 | 91% (inactive) |
| Cc1c(Cn2cc(COc3ccc(Br)cc3)nn2)c(C)c(Cn2cc(COc3ccc(Br)cc3)nn2)c(C)c1Cn1cc(COc2ccc(Br)cc2)nn1 | 92.3% (inactive) |

| Structure (SMILES) | growth |
| --- | --- |
| COc1cc(C)cc2oc3oc(=O)c(-c4nc5ccccc5s4)cc3c(=O)c12 | 93.4% (inactive) |
| CC1=C/C(=C(\c2cc(C)c(O)c(C(=O)O)c2)c2c(Cl)cccc2Cl)C=C(C(=O)O)C1=O | 105% (inactive) |
| C=CC1=C(C)C2=NC1=CC1=NC(=CC3=C(C)C4=C(O)C(C(=O)O)C(=C5NC(=C2)C(C)C5CCC(=O)O)C4=N3)C(CC)=C1C (stereo not given) | 101% (inactive) |
| C=C(C)[C@@H]1CC[C@]2(COCCCN)CC[C@]3(C)[C@H](CC[C@@H]4[C@@](C)(CCCNCCCN)[C@H](C(=C)C)CC[C@]43C)[C@@H]12 | -31.7% [100 µM] (active) |
| COc1ccc(/C=C2\N=C(Nc3ccccc3)N(NC(=O)c3ccccn3)C2=O)cc1 | 90.1% (inactive) |
| COc1cc(OC)c(/C=C/C(=O)c2c(N)cc(OC)cc2OC)c(OC)c1 | 14.8% (inactive) |
| O=C(N/N=C/c1ccc([N+](=O)[O-])cc1)c1ccc(Br)o1 | 99.4% (inactive) |
| Oc1cc(Nc2ccnc3cc(Cl)ccc23)c2ncccc2c1 | 69.3% (inactive) |
| CCOC(=O)c1cc(C#N)n2ncc3ccccc3c12 | 90.8% (inactive) |
| N#Cc1ccc(-c2ccc(COc3ccc(CC4SC(=O)NC4=O)cc3)cc2)cc1 (stereo not given) | 42.5% (inactive) |
| CCN(CC)CCCC(C)Nc1c2ccc(C)cc2nc2ccc(OC)cc12 (stereo not given) | 16.6% (inactive) |
| CC(=O)Nc1ccc2nc3ccc(NC(C)=O)cc3[n+](-c3ccccc3)c2c1 | 95.6% (inactive) |
| CC[C@]12C=CCN3CC[C@@]4(c5ccc(OC)cc5N(C)[C@H]4[C@@](O)(C(=O)OC)[C@@H]1OC(=O)CCC(=O)O[C@H]1CC[C@H]4[C@@H]5CCC6=CC(=O)CC[C@@H]6[C@H]5CC[C@]14C)[C@@H]32 | 3.76% [100 µM] (active) |
| CCCC(NC(=O)OCc1ccccc1)C(=O)O (stereo not given) | 98.1% (inactive) |
| COc1ccc(C(=O)CSc2nccc(Nc3ccc(C(=O)O)cc3)n2)cc1 | 95.7% (inactive) |
| C/C=C/C1OC23CCCCC2C(C#N)(C(=N)O3)C1(C#N)C#N (stereo not given) | 94.2% (inactive) |
| C=C(C)[C@@H]1CC[C@]2(COC(=O)c3ccccc3C(=O)O)CC[C@]3(C)[C@H](CC[C@@H]4[C@@]5(C)CC[C@H](OC(=O)c6ccccc6C(=O)O)C(C)(C)[C@@H]5CC[C@]43C)[C@@H]12 | 21.3% [100 µM] (inactive) |
| Cc1ccc(-c2cc(-c3ccc(C)cc3)nc(N3CCN(CCNc4ccnc5cc(Cl)ccc45)CC3)n2)cc1 | -3.1% (active) |
| CCN(CC)CCCNCc1cc(-c2ccccc2)nc2ccccc12 | 7.25% (active) |
| C[n+]1cccc(NC(=O)c2ccc3ccc4ccc(C(=O)Nc5ccc[n+](C)c5)nc4c3n2)c1 | 43.1% (inactive) |
